Data from PubChem BioAssay AID1159580 (chemical genetic matrix, 2015).
Hit rate of the full screen: of about 5,500 compounds, about 2,000 (36%) were called active. Roughly 18% stayed inconclusive and do not appear here. No stated cut-off is given here; in the data, active means normalized growth mostly below about 0.91 (no sharp cut-off); inconclusive means no clear call, values can overlap the other calls; inactive means mostly above about 0.92. The list shows a part of the results.

Assay: chemical genetic growth profiling, strain panel (AID 1159580);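 further: tested at 20 µM; growth read once vehicle control cultures reached saturation at 30 °C; 1 = growth at the plate median or of vehicle wells; lower values mean less growth of the strain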
Details: S. cerevisiae deletion strains, growth OD
[1] = locus YAR019C, strain CDC15, hits give low values
[2] = locus YBL105C, strain PKC1, hits give low values
[3] = locus YBR135W, strain CKS1, hits give low values
[4] = locus YBR136W, strain MEC1, hits give low values
[5] = locus YBR160W, strain CDC28, hits give low values
[6] = locus YDL017W, strain CDC7, hits give low values
[7] = locus YDL028C, strain MPS1, hits give low values
[8] = locus YDL101C, strain DUN1, hits give low values
[9] = locus YDL108W, strain KIN28, hits give low values
[10] = locus YDL132W, strain cdc53, hits give low values
[11] = locus YDL214C, strain PRR2, hits give low values
[12] = locus YDR052C, strain DBF4, hits give low values
[13] = locus YDR054C, strain cdc34, hits give low values
[14] = locus YDR226W, strain ADK1, hits give low values
[15] = locus YDR477W, strain SNF1, hits give low values
[16] = locus YER123W, strain YCK3, hits give low values
[17] = locus YER133W, strain GLC7, hits give low values
[18] = locus YFL009W, strain cdc4, hits give low values
[19] = locus YFL029C, strain CAK1, hits give low values
[20] = locus YFR003C, strain YPI1, hits give low values
[21] = locus YFR019W, strain FAB1, hits give low values
[22] = locus YFR028C, strain CDC14, hits give low values
[23] = locus YGR040W, strain KSS1, hits give low values
[24] = locus YGR052W, strain FMP48, hits give low values
[25] = locus YGR092W, strain DBF2, hits give low values
[26] = locus YHR030C, strain SLT2, hits give low values
[27] = locus YHR079C, strain IRE1, hits give low values
[28] = locus YHR082C, strain KSP1, hits give low values
[29] = locus YHR205W, strain SCH9, hits give low values
[30] = locus YIL147C, strain SLN1, hits give low values
[31] = locus YJL095W, strain BCK1, hits give low values
[32] = locus YJL128C, strain PBS2, hits give low values
[33] = locus YJL157C, strain FAR1, hits give low values
[34] = locus YJR016C, strain ILV3, hits give low values
[35] = locus YJR066W, strain TOR1 (second series), hits give low values
[36] = locus YJR066W, strain TOR1, hits give low values
[37] = locus YKL048C, strain ELM1, hits give low values
[38] = locus YKL067W, strain YNK1, hits give low values
[39] = locus YKL101W, strain HSL1, hits give low values
[40] = locus YKL193C, strain SDS22, hits give low values
[41] = locus YKL203C, strain TOR2, hits give low values
[42] = locus YLR113W, strain HOG1, hits give low values
[43] = locus YLR133W, strain CKI1, hits give low values
[44] = locus YLR403W, strain SFP1, hits give low values
[45] = locus YML070W, strain DAK1, hits give low values
[46] = locus YMR001C, strain CDC5, hits give low values
[47] = locus YMR205C, strain PFK2 (second series), hits give low values
[48] = locus YMR277W, strain FCP1, hits give low values
[49] = locus YNL006W, strain LST8, hits give low values
[50] = locus YNL020C, strain ARK1, hits give low values
[51] = locus YNL161W, strain CBK1, hits give low values
[52] = locus YNL183C, strain NPR1, hits give low values
[53] = locus YNL207W, strain RIO2, hits give low values
[54] = locus YNL222W, strain SSU72, hits give low values
[55] = locus YNL307C, strain MCK1 (second series), hits give low values
[56] = locus YOL078W, strain AVO1, hits give low values
[57] = locus YOL136C, strain PFK27, hits give low values
[58] = locus YOR061W, strain CKA2, hits give low values
[59] = locus YOR119C, strain RIO1, hits give low values
[60] = locus YOR231W, strain MKK1, hits give low values
[61] = locus YOR329C, strain SCD5, hits give low values
[62] = locus YPL031C, strain PHO85, hits give low values
[63] = locus YPL153C, strain RAD53, hits give low values
[64] = locus YPL204W, strain HRR25, hits give low values
[65] = locus YPL209C, strain IPL1, hits give low values
[66] = locus YPL256C, strain CLN2, hits give low values
[67] = locus YPR025C, strain CCL1, hits give low values
[68] = locus YPR106W, strain ISR1, hits give low values
[69] = locus YPR111W, strain DBF20, hits give low values
[70] = strain NNK1, hits give low values
[71] = strain TSCII, hits give low values

Measured: normalized growth

CC(=O)Oc1ccc2c(=O)c(Oc3ccc(Cl)cc3)c(C)oc2c1
active: [26] 0.802 | [42] 0.768
inactive: [1] 0.969 | [2] 0.964 | [3] 0.968 | [4] 0.954 | [5] 0.962 | [6] 0.963 | [7] 0.956 | [8] 0.951 | [9] 0.958 | [10] 0.96 | [11] 0.938 | [12] 0.959 | [13] 0.96 | [14] 0.957 | [15] 0.945 | [16] 0.918 | [17] 0.939 | [18] 0.97 | [19] 0.964 | [20] 0.968 | [21] 0.979 | [22] 0.963 | [23] 0.953 | [24] 0.887 | [25] 0.692 | [27] 0.897 | [28] 0.917 | [29] 0.776 | [30] 0.947 | [31] 0.7 | [32] 0.923 | [33] 0.973 | [34] 0.964 | [35] 0.953 | [36] 0.896 | [37] 0.933 | [38] 0.94 | [39] 0.908 | [40] 0.953 | [41] 0.968 | [43] 0.952 | [44] 0.887 | [45] 0.921 | [46] 0.961 | [47] 0.935 | [48] 0.969 | [49] 0.985 | [50] 0.952 | [51] 0.965 | [52] 0.875 | [53] 0.953 | [54] 0.97 | [55] 0.808 | [56] 0.95 | [57] 0.933 | [58] 0.959 | [59] 0.995 | [60] 0.834 | [61] 0.961 | [62] 0.935 | [63] 0.954 | [64] 0.943 | [65] 0.96 | [66] 0.909 | [67] 0.965 | [68] 0.955 | [69] 0.941 | [70] 0.94 | [71] 0.964

COC(=O)c1ccc(Oc2c(C(F)(F)F)oc3cc(O)ccc3c2=O)cc1
inactive: [1] 0.976 | [2] 0.976 | [3] 0.975 | [4] 0.974 | [5] 0.986 | [6] 0.977 | [7] 0.979 | [8] 0.982 | [9] 0.976 | [10] 0.961 | [11] 0.949 | [12] 0.984 | [13] 0.959 | [14] 0.964 | [15] 0.948 | [16] 0.924 | [17] 0.929 | [18] 0.969 | [19] 0.976 | [20] 0.974 | [21] 0.938 | [22] 0.965 | [23] 0.941 | [24] 0.962 | [25] 0.948 | [26] 0.902 | [27] 0.926 | [28] 1.01 | [29] 0.949 | [30] 0.978 | [31] 0.904 | [32] 0.941 | [33] 0.936 | [34] 0.974 | [35] 0.93 | [36] 1.01 | [37] 0.968 | [38] 0.956 | [39] 0.945 | [40] 0.967 | [41] 1.01 | [42] 0.869 | [43] 0.95 | [44] 0.938 | [45] 0.934 | [46] 0.972 | [47] 0.969 | [48] 0.978 | [49] 0.972 | [50] 0.949 | [51] 0.962 | [52] 1.02 | [53] 0.969 | [54] 0.979 | [55] 0.95 | [56] 0.97 | [57] 0.933 | [58] 0.968 | [59] 1.02 | [60] 0.967 | [61] 0.975 | [62] 0.94 | [63] 0.935 | [64] 0.95 | [65] 0.971 | [66] 0.9 | [67] 0.98 | [68] 0.979 | [69] 0.979 | [70] 0.973 | [71] 0.96
